From PubChem BioAssay (Tox21)
Records with an inconclusive call do not appear. A call without a number means that no potency is given here. Active and inactive are the calls of the source. Unless noted, calls follow the shape of the full dose curve.

How the values were obtained:
[1] = Nuclear factor erythroid 2-related factor 2/antioxidant responsive element (Nrf2/ARE) small molecule agonists: qHTS cell viability counter screen in human keratinocytes (AID 1919968; active = well fitted curve in the direction sought with a large enough effect in the repeat runs; an effect the other way counts as inactive or inconclusive; also: nearly all actives have a fitted effect of over 55% in size)
Method in brief: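 Measured as CellTiter-Fluor fluorescence, this readout tracks cytotoxicity in the same wells as the ARE-luciferase screen. HaCaT reporter cells (1,500/well) received compounds after a 5 h pre-incubation and were exposed for 23 h.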

[2] = Nuclear factor erythroid 2-related factor 2/antioxidant responsive element (Nrf2/ARE) small molecule agonists: luciferase reporter gene qHTS assay in human keratinocytes (AID 1919969); also: nearly all actives have a fitted effect of over 35% in size; also: potency is read from the fitted curve at half-maximal effect
[3] = biological target: Gonadotropin-releasing hormone receptor (Homo sapiens) (UniProt P30968); assay: Human gonadotropin-releasing hormone receptor (GnRHR) small molecule agonists, calcium flux assay in GnRHR-HEK293 cells (AID 1920063); also: nearly all actives have a fitted effect of over 35% in size
Gonadotropin-releasing hormone receptor (Homo sapiens), sequence (P30968 whole entry, looked up): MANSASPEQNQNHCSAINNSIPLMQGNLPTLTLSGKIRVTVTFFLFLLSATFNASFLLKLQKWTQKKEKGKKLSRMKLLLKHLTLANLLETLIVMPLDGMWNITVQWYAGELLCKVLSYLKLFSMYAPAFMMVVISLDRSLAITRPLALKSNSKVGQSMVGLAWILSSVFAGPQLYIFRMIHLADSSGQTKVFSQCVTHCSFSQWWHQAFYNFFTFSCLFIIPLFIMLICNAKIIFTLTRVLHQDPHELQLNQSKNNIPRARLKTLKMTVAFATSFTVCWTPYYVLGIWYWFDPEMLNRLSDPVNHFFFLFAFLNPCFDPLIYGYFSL
Method in brief: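 Fluorescence kinetics (480 nm excitation, 540 nm emission; 3 min, 1 s steps) report calcium mobilisation in human GnRHR-HEK293 cells in agonist mode. Dye incubation: 1 h, 37 C.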

[4] = biological target: KiSS-1 receptor (Homo sapiens) (UniProt Q969F8); assay: Human kisspeptin (KISS1R) small molecule agonists, calcium flux assay in KISS1R-HEK293 cells (AID 1920064; active = well fitted curve in the direction sought with a large enough effect in the repeat runs; an effect the other way counts as inactive or inconclusive)
KiSS-1 receptor (Homo sapiens), sequence (Q969F8 whole entry, looked up): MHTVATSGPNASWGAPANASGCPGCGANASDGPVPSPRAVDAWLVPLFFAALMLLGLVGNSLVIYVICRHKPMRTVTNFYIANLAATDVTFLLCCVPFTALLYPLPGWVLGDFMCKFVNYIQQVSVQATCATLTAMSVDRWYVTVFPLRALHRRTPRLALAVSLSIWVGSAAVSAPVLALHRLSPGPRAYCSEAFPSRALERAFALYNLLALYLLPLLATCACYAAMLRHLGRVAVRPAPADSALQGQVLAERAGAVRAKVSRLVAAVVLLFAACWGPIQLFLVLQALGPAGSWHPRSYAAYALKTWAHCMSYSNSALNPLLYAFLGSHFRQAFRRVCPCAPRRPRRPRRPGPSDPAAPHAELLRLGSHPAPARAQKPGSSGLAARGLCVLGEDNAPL
Method in brief: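 Measures KISS1R agonism through calcium-sensitive dye fluorescence in stably transfected HEK293 cells, read for 3 min after pin-tool compound delivery; 15-point titrations in triplicate.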

[5] = G protein-coupled receptor (GPCR) small molecule agonists, calcium flux assay: HEK293 wild type cell line counter screen (AID 1920065)
Method in brief: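 Readout: fluorescence at 480 nm excitation/540 nm emission, sampled at 1 s intervals for 3 min. Cells had been cultured 18 h, then dye-loaded 1 h at 37 C before compound or ATP addition.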

[6] = p53 small molecule agonists, cell-based qHTS assay with human liver microsomes: qHTS cell viability counter screen (AID 1963579); also: nearly all actives have a fitted effect of over 45% in size
Method in brief: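 After the 460/530 nm beta-lactamase read, CellTiter-Glo was added to the same wells and luminescence measured after 30 min at room temperature, giving viability of p53RE-bla cells treated 16 h with compounds plus microsomes and NADPH.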

[7] = p53 small molecule agonists, cell-based qHTS assay with rat liver microsomes: qHTS cell viability counter screen (AID 1963580); also: nearly all actives have a fitted effect of over 45% in size
Method in brief: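 HCT-116 p53RE-bla, 4,000 cells/well, 5 h pre-incubation; cpd + rat liver microsomes 0.5 mg/mL + NADPH 0.5 mg/mL (final); 16 h, 37 C; CellTiter-Glo, 30 min RT; luminescence.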

[8] = p53 small molecule agonists, cell-based qHTS assay: qHTS cell viability counter screen (AID 1963581); also: nearly all actives have a fitted effect of over 45% in size
Method in brief: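 In the same plates used for the p53 bla reporter, HCT-116 cells given compounds for 16 h at 37 C received CellTiter-Glo; luminescence was recorded 30 min later at room temperature.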

[9] = biological target: 5-hydroxytryptamine receptor 2A (Homo sapiens) (UniProt P28223); assay: 5-hydroxytryptamine receptor 2A (HTR2A) small molecule antagonists, cell-based qHTS assay (AID 1963586); also: nearly all actives have a fitted effect of over 45% in size
5-hydroxytryptamine receptor 2A (Homo sapiens), sequence (P28223 whole entry, looked up): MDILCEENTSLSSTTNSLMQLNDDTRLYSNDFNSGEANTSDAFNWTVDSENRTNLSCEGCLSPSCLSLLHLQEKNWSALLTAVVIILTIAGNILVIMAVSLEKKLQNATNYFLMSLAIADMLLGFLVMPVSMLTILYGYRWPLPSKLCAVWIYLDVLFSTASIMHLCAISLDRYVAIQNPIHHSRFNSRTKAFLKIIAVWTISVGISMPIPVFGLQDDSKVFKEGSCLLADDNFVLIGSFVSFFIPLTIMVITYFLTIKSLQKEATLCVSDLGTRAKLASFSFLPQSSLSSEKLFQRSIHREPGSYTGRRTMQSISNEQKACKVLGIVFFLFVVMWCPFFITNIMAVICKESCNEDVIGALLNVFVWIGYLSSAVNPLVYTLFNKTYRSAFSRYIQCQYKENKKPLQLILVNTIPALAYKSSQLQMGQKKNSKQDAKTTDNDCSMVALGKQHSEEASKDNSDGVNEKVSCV
Method in brief: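 Antagonist-mode intracellular calcium assay: DOI (4 nM) added after 5 min compound pre-incubation at room temperature to dye-loaded HTR2A-CHO cells. Fluorescence followed for 3 min, sampled every second.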

[10] = biological target: 5-hydroxytryptamine receptor 2A (Homo sapiens) (UniProt P28223); assay: 5-hydroxytryptamine receptor 2A (HTR2A) small molecule agonists, cell-based qHTS assay (AID 1963587); also: nearly all actives have a fitted effect of over 30% in size
Method in brief: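 Kinetic calcium-flux fluorescence (2 min, 1 sec intervals) after compound addition in agonist mode. HTR2A-CHO cells were cultured 18 h, then dye-loaded 1 h at 37 C.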

[11] = biological target: Muscarinic acetylcholine receptor M1 (Homo sapiens) (UniProt P11229); assay: Cholinergic receptor muscarinic 1 (CHRM1) small molecule antagonists, cell-based qHTS assay (AID 1963588); also: nearly all actives have a fitted effect of over 40% in size; also: potency is read from the fitted curve at half-maximal effect
Muscarinic acetylcholine receptor M1 (Homo sapiens), sequence (P11229 whole entry, looked up): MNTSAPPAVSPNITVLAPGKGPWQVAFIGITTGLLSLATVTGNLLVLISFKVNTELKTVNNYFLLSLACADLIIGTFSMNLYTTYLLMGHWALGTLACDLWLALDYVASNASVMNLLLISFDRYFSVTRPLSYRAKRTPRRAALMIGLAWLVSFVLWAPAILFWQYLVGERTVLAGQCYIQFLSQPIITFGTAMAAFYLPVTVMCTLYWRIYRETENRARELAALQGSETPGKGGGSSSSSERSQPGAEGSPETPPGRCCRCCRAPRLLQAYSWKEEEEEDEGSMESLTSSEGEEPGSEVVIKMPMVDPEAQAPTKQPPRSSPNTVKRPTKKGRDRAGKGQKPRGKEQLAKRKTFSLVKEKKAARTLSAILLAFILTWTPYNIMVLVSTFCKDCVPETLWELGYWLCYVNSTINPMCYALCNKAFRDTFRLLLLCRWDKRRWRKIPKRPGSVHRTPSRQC
Method in brief: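 CHRM1-CHO calcium-flux assay, antagonist mode. Cells were seeded 18 h, dye-loaded 1 h at 37 C and given compound for 5 min at RT, then acetylcholine was added at 50nM. FDSS fluorescence was read 3 min; 15 concentrations, three runs.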

[12] = biological target: Beta-2 adrenergic receptor (Homo sapiens) (UniProt P07550); assay: Adrenergic beta2 receptor (ADRB2) small molecule antagonists, cell-based qHTS assay (AID 1963592); also: series mostly up to about 92 µM; nearly all actives have a fitted effect of over 50% in size
Beta-2 adrenergic receptor (Homo sapiens), sequence (P07550 whole entry, looked up): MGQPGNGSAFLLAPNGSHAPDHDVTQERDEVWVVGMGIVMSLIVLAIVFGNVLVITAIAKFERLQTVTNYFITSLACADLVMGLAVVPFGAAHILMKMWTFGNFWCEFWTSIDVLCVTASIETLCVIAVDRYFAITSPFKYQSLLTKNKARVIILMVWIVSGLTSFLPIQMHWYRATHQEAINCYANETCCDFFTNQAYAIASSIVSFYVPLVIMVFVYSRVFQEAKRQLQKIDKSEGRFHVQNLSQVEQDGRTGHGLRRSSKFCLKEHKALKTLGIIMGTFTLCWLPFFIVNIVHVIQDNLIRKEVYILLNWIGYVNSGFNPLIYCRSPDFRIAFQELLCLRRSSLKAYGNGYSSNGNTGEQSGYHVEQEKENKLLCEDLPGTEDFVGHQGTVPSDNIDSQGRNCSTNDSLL
Method in brief: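 Cells (CHO, stable ADRB2 overexpression) incubated 18-20hr at 37C; compounds added from DMSO; agonist mix (1nM isoproterenol, 100uM IBMX, 25uM Ro-20-1724) added; 0.5hr RT; d2-cAMP and anti-cAMP-cryptate added; 1hr RT; 665/615 nm read.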

[13] = biological target: D(2) dopamine receptor (Homo sapiens) (UniProt P14416); assay: Dopamine D2 receptor (DRD2) small molecule agonists, cell-based qHTS assay (AID 1963594); also: nearly all actives have a fitted effect of over 35% in size
D(2) dopamine receptor (Homo sapiens), sequence (P14416 whole entry, looked up): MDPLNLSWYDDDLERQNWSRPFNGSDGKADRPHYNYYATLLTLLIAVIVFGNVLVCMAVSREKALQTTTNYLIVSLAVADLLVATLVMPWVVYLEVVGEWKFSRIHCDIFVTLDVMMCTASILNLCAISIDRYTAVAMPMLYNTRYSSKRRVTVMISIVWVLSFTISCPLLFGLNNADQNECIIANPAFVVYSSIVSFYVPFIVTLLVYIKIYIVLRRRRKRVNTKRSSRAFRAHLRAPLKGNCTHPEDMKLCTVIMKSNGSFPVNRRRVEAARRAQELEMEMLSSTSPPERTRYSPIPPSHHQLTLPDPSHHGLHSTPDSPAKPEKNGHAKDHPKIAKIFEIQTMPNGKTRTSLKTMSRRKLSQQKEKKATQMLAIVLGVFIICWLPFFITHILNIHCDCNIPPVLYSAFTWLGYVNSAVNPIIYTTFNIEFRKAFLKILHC
Method in brief: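 cAMP accumulation in DRD2-HEK293 cells measured by HTRF after 1 h detection; compounds added 10 min before NKH477 (200nM […]) forskolin-analogue stimulation, 30 min at room temperature, with Ro20-1724 present at 0.1 mM final.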

[14] = biological target: Muscarinic acetylcholine receptor M1 (Homo sapiens) (UniProt P11229); assay: Cholinergic receptor muscarinic 1 (CHRM1) small molecule agonists, cell-based qHTS assay (AID 1963589); also: nearly all actives have a fitted effect of over 35% in size
Method in brief: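 Each compound was tested at 15 concentrations across three independent runs on dye-loaded CHO cells stably expressing human CHRM1, reading intracellular calcium fluorescence kinetically at 1 sec intervals.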

[15] = cAMP Responsive Elements (CRE) small molecule agonists, cell-based qHTS assay (AID 1963590)
Method in brief: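 Cell line: CRE-bla HEK 293T; medium DMEM/10% dialyzed FBS/0.1 mM NEAA/1 mM pyruvate/25 mM HEPES; 3 h compound exposure; beta-lactamase FRET readout after 2 h substrate loading at RT.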

[16] = biological target: Beta-2 adrenergic receptor (Homo sapiens) (UniProt P07550); assay: Adrenergic beta2 receptor (ADRB2) small molecule agonists, cell-based qHTS assay (AID 1963593);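 also: CHO cells stably overexpressing human ADRB2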
Method in brief: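 CHO cells stably over-expressing ADRB2 were plated overnight at 37C, then dosed with compounds plus a stimulation mix containing 100uM IBMX and 25uM Ro-20-1724 for 0.5hr at room temperature. cAMP was measured by HTRF competition, 1hr.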

[17] = biological target: D(2) dopamine receptor (Homo sapiens) (UniProt P14416); assay: Dopamine D2 receptor (DRD2) small molecule antagonists, cell-based qHTS assay (AID 1963595; active = well fitted inhibition curve with a large enough effect in the signal ratio in the repeat runs, with a control signal flat; the % refers to the signal ratio; also: potency is read from the fitted curve at half-maximal effect)
Method in brief: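 In this cell-based antagonist screen, compounds act for 10 min at room temperature before a 30 min challenge with 12 nM quinpirole and 200 nM NKH477. cAMP is quantified by HTRF competition in DRD2-HEK293 cells containing 0.1 mM Ro20-1724.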

[18] = cAMP Responsive Elements (CRE) small molecule antagonists, cell-based qHTS assay (AID 1963591; active = well fitted inhibition curve with a large enough effect in the signal ratio in the repeat runs, not every such curve was filed as active; the % refers to the signal ratio)
Method in brief: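 Inhibition of NKH477-driven (0.25 uM final) CRE-beta-lactamase signal in HEK293T cells, 3 h compound exposure at 37 °C, detected by FRET substrate fluorescence.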

| Compound | Potency [1] | Potency [2] | Potency [3] | Potency [4] | Potency [5] | Potency [6] | Potency [7] | Potency [8] | Potency [9] | Potency [10] | Potency [11] | Potency [12] | Potency [13] | Potency [14] | Potency [15] | Potency [16] | Potency [17] | Potency [18] |
| --- | --- | --- | --- | --- | --- | --- | --- | --- | --- | --- | --- | --- | --- | --- | --- | --- | --- | --- |
| OC/C(Br)=C(\Br)CO | inactive | inactive | inactive | inactive | inactive | inactive | inactive | inactive | inactive | inactive | inactive | inactive | inactive | – | – | – | – | – |
| S=C([S-])NCCNC(=S)[S-].[Mn+2] | inactive | inactive | inactive | inactive | inactive | inactive | inactive | inactive | inactive | inactive | – | inactive | inactive | inactive | inactive | inactive | – | – |
| CCCOc1ccc(S(=O)(=O)N2CCN(CC)CC2)cc1-c1nc2c(CC)n(Cc3ccccn3)nc2c(=O)[nH]1 | inactive | inactive | inactive | inactive | inactive | inactive | inactive | inactive | – | inactive | 18.8 µM (active) | – | – | inactive | – | – | inactive | – |
| CC(CN(CCN(CC(C)OCCO)CC(C)OCCO)CC(C)OCCO)OCCO (configuration not stated) | inactive | inactive | inactive | inactive | inactive | inactive | inactive | inactive | inactive | – | inactive | – | inactive | inactive | inactive | inactive | inactive | inactive |
| CN(C)CCOCCO | inactive | inactive | inactive | inactive | inactive | inactive | inactive | inactive | inactive | – | inactive | inactive | – | inactive | inactive | – | inactive | – |
| NCCCN1CCOCC1 | inactive | inactive | inactive | inactive | inactive | inactive | inactive | inactive | – | inactive | inactive | inactive | inactive | inactive | inactive | – | inactive | – |
| NNc1nc(-c2ccccc2)cs1 | inactive | 62.9 µM (active) | inactive | inactive | inactive | inactive | inactive | inactive | – | inactive | inactive | inactive | – | inactive | – | – | inactive | – |
| CCC(C(=O)NC(=O)NC(C)=O)c1ccccc1 (configuration not stated) | inactive | inactive | inactive | inactive | inactive | inactive | inactive | inactive | – | inactive | inactive | inactive | inactive | inactive | inactive | inactive | inactive | inactive |
| CC1CC(OC(=O)C(O)c2ccccc2)CC(C)(C)N1C (configuration not stated) | inactive | inactive | inactive | inactive | inactive | inactive | inactive | inactive | – | inactive | 0.41 µM (active) | – | inactive | inactive | inactive | inactive | inactive | inactive |
| O=C1OC(=O)c2c(Br)c(Br)c(Br)c(Br)c21 | inactive | inactive | inactive | inactive | inactive | inactive | inactive | inactive | – | inactive | – | inactive | inactive | inactive | inactive | inactive | inactive | inactive |
| CN1CCC(=C2c3ccccc3CCc3cccnc32)CC1 | inactive | inactive | inactive | inactive | inactive | inactive | inactive | inactive | – | inactive | – | inactive | inactive | inactive | – | – | 29.8 µM (active) | inactive |
| CC(C)(C)c1ccc(-c2ccc(C(C)(C)C)cc2)cc1 | inactive | inactive | inactive | inactive | inactive | inactive | inactive | inactive | inactive | – | – | inactive | inactive | inactive | inactive | – | inactive | inactive |
| CCO[Si](CCC1CCC2OC2C1)(OCC)OCC (configuration not stated) | inactive | inactive | inactive | inactive | inactive | inactive | inactive | inactive | – | inactive | inactive | inactive | inactive | inactive | inactive | inactive | inactive | inactive |
| Cc1nc2c([nH]1)c(=O)n(C)c(=O)n2Cc1ccco1 | inactive | inactive | inactive | inactive | inactive | inactive | inactive | inactive | inactive | – | inactive | inactive | – | inactive | – | – | inactive | inactive |
